Experimental data published in PubChem BioAssay.
Active and inactive are the calls of the source.

Columns and labels:
[1] = anti-His antibody binders, primary screen, artefact control for SMM control protein annotation, biochemical, small-molecule microarray, 635 nm fluorescence (AID 1128); conditions: anti-His Alexa647 antibody binding, higher = more signal;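 also: score merges feature fluorescence with signal-to-noise for each printed compound spot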
[2] = test system: Human papillomavirus type 1a E7 protein (residues 1-88); assay: HPV1a E7 small-molecule binders, primary screen, biochemical, small-molecule microarray, residues 1-88, 635 nm (AID 1129); conditions: small-molecule microarray binding, fluorescence 635 nm; higher = more signal
[3] = target: Focal adhesion kinase 1 (Homo sapiens) (UniProt Q05397); assay: small-molecule microarray binders of FAK, primary screen, biochemical, 635/667 nm fluorescence, BSA, DTT (AID 1130); conditions: PTK2 binding, 635 nm fluorescence, higher = more signal;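 also: composite of spot emission at 667 nm and signal to noise over triplicate slides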
Chain of Focal adhesion kinase 1 (Homo sapiens) (Q05397 whole entry, looked up): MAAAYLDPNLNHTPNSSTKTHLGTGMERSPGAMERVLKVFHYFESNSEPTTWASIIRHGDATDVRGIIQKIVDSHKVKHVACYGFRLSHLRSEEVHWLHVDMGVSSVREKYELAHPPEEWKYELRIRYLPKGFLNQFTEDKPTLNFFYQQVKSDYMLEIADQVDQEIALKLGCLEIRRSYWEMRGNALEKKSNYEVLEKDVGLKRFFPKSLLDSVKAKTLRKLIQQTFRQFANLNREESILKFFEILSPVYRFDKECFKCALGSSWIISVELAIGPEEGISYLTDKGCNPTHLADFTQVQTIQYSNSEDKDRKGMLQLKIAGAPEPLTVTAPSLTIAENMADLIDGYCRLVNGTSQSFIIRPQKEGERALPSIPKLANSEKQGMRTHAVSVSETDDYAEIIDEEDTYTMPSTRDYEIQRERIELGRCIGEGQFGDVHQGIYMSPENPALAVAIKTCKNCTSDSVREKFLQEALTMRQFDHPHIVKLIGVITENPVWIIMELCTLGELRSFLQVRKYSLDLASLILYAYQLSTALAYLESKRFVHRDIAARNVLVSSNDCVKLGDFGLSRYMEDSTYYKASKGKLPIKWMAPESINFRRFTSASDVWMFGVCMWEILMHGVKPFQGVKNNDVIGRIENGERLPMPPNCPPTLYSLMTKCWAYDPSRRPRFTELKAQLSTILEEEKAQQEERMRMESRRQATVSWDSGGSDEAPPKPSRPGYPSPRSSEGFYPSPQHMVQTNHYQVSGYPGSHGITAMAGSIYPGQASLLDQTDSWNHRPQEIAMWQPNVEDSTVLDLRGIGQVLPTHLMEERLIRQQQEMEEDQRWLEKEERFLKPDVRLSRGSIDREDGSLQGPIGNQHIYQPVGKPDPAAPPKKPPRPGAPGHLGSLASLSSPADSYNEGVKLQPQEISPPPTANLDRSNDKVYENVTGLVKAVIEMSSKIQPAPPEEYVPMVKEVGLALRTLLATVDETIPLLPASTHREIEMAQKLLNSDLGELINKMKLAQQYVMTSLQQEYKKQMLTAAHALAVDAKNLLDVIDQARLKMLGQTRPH

[4] = test system: Fibrinogen (Alexa647-labelled); assay: fibrinogen binders on compound microarrays, profiling panel, artefact control for SMM control-protein annotation, biochemical, small-molecule microarray, 635/667 nm fluorescence (AID 1131); conditions: fibrinogen-A647 binding fluorescence, higher = more signal;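 also: z-score merges 667 nm fluorescence with per-spot signal-to-noise over triplicate slides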
[5] = target: Follistatin (Homo sapiens) (UniProt P19883); assay: follistatin binders on small-molecule microarrays, primary screen, biochemical, small-molecule microarray, 635/667 nm fluorescence (AID 1132); conditions: FST binding, 635 nm fluorescence, higher = more signal
Chain of Follistatin (Homo sapiens) (P19883 whole entry, looked up): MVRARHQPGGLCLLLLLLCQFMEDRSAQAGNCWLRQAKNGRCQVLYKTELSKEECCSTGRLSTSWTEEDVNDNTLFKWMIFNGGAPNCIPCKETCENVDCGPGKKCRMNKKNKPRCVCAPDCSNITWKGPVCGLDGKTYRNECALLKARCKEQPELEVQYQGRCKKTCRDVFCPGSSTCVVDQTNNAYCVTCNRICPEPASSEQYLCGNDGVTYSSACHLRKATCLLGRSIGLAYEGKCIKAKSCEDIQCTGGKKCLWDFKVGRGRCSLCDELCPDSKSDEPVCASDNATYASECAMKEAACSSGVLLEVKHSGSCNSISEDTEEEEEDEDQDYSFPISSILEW

[6] = target: Fibroblast growth factor 2 (Homo sapiens) (UniProt P09038); assay: FGF2 binders on small-molecule microarrays, primary screen, biochemical, small-molecule microarray, 635/667 nm fluorescence (AID 1133); conditions: small-molecule microarray binding, FGF2, fluorescence 635/667; higher = more signal
Chain of Fibroblast growth factor 2 (Homo sapiens) (P09038 whole entry, looked up): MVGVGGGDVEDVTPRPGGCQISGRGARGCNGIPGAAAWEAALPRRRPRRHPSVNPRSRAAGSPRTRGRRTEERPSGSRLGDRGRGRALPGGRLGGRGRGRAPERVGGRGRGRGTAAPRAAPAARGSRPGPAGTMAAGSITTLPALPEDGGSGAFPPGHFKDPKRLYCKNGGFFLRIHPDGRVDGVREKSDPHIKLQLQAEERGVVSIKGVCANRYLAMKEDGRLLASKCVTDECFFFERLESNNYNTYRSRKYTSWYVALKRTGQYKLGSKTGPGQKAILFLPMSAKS

[7] = mitochondrial membrane potential change in A549 cells, profiling panel, cell-based, JC-1 fluorescence, basal, 24 h, 100 nL (AID 1138); conditions: higher = more signal;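 also: A549 lung adenocarcinoma cells under basal conditions with no added stimulus; test concentration not given here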
Lefty1 = Lefty1 binders on small-molecule microarrays, primary screen, biochemical, small-molecule microarray, 635/667 nm fluorescence (AID 1139); conditions: small-molecule microarray binding, fluorescence 635/667; higher = more signal
[8] = test system: wheat germ agglutinin (Triticum aestivum), Alexa647-labelled; assay: wheat germ agglutinin binders on compound microarrays, profiling panel, artefact control for SMM control-protein annotation, biochemical, small-molecule microarray, 635/667 nm fluorescence (AID 1140); conditions: WGA-A647 binding, 635 nm fluorescence, higher = more signal;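 also: score merges 667 nm feature emission with signal to noise over triplicate slides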
[9] = target: Luciferin 4-monooxygenase (Photinus pyralis) (UniProt P08659); assay: firefly luciferase enzyme inhibitors, primary screen, biochemical, luminescence, purified enzyme, 2006 set (AID 1141); conditions: SteadyGlo luminescence, 30 min, higher = more signal, called active from +8 up or from −8 down;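 also: cell-free assay with purified firefly luciferase at 100 ng per well in PBS; test concentration not given here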
Chain of Luciferin 4-monooxygenase (Photinus pyralis) (P08659 whole entry, looked up): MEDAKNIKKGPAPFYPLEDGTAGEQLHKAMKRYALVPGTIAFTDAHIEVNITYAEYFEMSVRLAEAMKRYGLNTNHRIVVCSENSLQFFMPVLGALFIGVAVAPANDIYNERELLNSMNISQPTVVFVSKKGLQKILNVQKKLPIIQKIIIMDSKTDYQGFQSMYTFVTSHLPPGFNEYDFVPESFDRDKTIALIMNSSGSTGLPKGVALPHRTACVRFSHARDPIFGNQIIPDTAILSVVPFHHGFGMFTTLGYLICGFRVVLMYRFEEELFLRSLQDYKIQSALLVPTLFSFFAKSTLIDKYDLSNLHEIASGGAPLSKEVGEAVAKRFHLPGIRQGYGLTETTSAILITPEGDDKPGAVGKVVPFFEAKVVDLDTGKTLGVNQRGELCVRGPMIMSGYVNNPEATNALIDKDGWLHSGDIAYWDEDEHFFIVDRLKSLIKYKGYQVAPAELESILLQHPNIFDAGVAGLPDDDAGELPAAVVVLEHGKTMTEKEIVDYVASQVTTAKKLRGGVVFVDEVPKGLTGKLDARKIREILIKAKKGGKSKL

Structure (SMILES) | composite z-score [1] | composite z-score [2] | composite z-score [3] | composite z-score [4] | composite z-score [5] | composite z-score [6] | z-score [7] | composite z-score (Lefty1) | composite z-score [8] | z-score [9]
O=C(CCN1CCOCC1)c1cccc(O)c1 | 1.52 | 0.854 | 0.531 | 0.884 | 1.35 | 1.55 | 0.574 | 1.41 | 1.07 | 0.618 (inactive)
COc1ccc(C(O)C2C=CC3C(=O)N(C)C(=O)C3N2Nc2ccccc2)cc1OCc1ccccc1 (stereo not given) | 1.05 | 1.27 | 0.091 | 1.01 | 0.336 | -0.0667 | -0.295 | 0.0084 | 1.34 | -0.51 (inactive)
CCOC(=O)C[C@H]1[C@H](OC(=O)c2ccc(-c3ccccc3)cc2)[C@@H](NC(=O)Cc2ccc(OC)cc2)c2cc(OCCCO)ccc2N1C(=O)c1ccc2ccccc2n1 | 0.262 | 0.644 | 0.529 | 0.897 | -0.0303 | -0.433 | 0.895 | 0.484 | 0.419 | -0.639 (inactive)
COc1ccc(C#Cc2ccc3c(c2)[C@]2(C(=O)N3)[C@H](C(=O)NC[C@H](O)c3ccccc3)[C@H]3C(=O)O[C@H](c4ccccc4)[C@H](c4ccccc4)N3[C@@H]2c2ccc(OCCO)cc2)cc1 | 0.408 | 0.991 | 0.303 | 0.964 | 1.36 | 1.19 | -1.96 | 1.22 | 1.13 | -1.58 (inactive)
COc1ccc([Si](C)(C)[C@@H]2[C@@H](CC(=O)N3CCC[C@H]3CO)O[C@]3(C(=O)N(C)c4c(Br)cc(C)cc43)[C@H]2C)cc1 | 0.437 | 1.15 | 0.393 | 0.935 | 1.17 | 0.987 | 0.66 | 1.19 | 0.0832 | -0.297 (inactive)
CC(C)N1C(=O)C[C@@](C(=O)NCc2ccccc2)(c2ccc([N+](=O)[O-])cc2)[C@H]1c1ccc(CO)cc1 | 2.58 | 1 | 0.159 | -0.511 | 0.692 | 0.118 | 0.316 | 0.119 | 0.549 | 0.982 (inactive)
CN(C)CCCCCCNC(=O)[C@H]1C[C@H]2C(=O)N[C@@H](CCCCN)C(=O)N2[C@H]1c1ccc(O)cc1 | 3.12 | 1.31 | -0.108 | 0.953 | 1.44 | 1.61 | 0.868 | 1.75 | 1.36 | -0.62 (inactive)
C=CCC(OC(C)=O)[C@@H]1[C@@H](N(Cc2ccc(-c3ccccc3)cc2)C(=O)Cc2ccc(OC)cc2)c2cc(OCCCO)ccc2N1C(=O)c1ccc2ccccc2n1 (stereo not given in full) | 0.009 | 0.0656 | 0.0569 | 0.534 | 0.45 | 0.635 | 1.34 | 0.221 | 0.22 | -0.592 (inactive)
O=C/C=C/c1ccc(Cl)cc1 | -0.318 | -1.36 | -0.195 | -0.991 | -0.329 | -0.236 | 2.19 | -0.283 | -0.488 | -0.712 (inactive)
COCCOC(=O)N1C(=O)[C@@]2(c3cc(C#CCCO)ccc31)[C@H](C(=O)NC[C@H](O)c1ccccc1)[C@H]1C(=O)O[C@H](c3ccccc3)[C@H](c3ccccc3)N1[C@@H]2c1ccc(O)cc1 | 1.69 | 0.789 | 0.148 | -0.134 | 1.09 | 0.837 | -0.319 | 0.429 | 0.363 | 0.788 (inactive)
CC(C)NC(=O)[C@@]1(Cc2ccccc2I)c2ccccc2C(=O)N(Cc2ccccc2)[C@H]1c1ccc(CO)cc1 | 3.2 | 1.19 | 1.05 | 0.387 | 1.29 | 1.07 | 0.188 | 1.19 | 0.131 | 0.277 (inactive)
CN(C)CCCCNC(=O)[C@H]1C[C@H]2C(=O)N[C@@H](Cc3ccccc3)C(=O)N2[C@H]1c1ccc(O)cc1 | 0.499 | 1.16 | -0.366 | 0.986 | 1.34 | 1.64 | -0.884 | 1.31 | 1.2 | 0.999 (inactive)
CCC[C@@H]1C=C(C(=O)O)[C@H](c2ccc(C)cc2)N1S(=O)(=O)c1ccc(C)cc1 | 1.65 | 1.29 | 0.354 | 1.04 | 0.118 | -0.502 | -0.564 | -0.234 | 0.945 | 1.79 (inactive)
C=CCOC(=O)[C@H]1[C@@H]2C(=O)O[C@@H](c3ccccc3)[C@@H](c3ccccc3)N2[C@@H](c2ccc(OCCOC(=O)[C@@H]3C[C@@H]4C(=O)N5CCC[C@H]5C(=O)N4[C@@H]3c3ccc(O)cc3)cc2)[C@]12C(=O)Nc1ccccc12 | 1.16 | 1.18 | 0.109 | 0.655 | 1.39 | 1.35 | -1.19 | 1.04 | 0.77 | -0.354 (inactive)
CC(C)C[C@@H]1NC(=O)[C@H]2C[C@@H](C(=O)NCCCCCNC(=O)CS)[C@@H](c3cccc(OCCO)c3)N2C1=O | 2.41 | 1.21 | 0.603 | 0.374 | 1.44 | 1.7 | -0.628 | 1.35 | 0.195 | -1.15 (inactive)
C=CCC(OC(C)=O)[C@@H]1[C@@H](N(Cc2ccc(-c3ccccc3)cc2)C(=O)Cc2ccc(F)cc2)c2cc(OCCCO)ccc2N1C(=O)c1ccc2ccccc2n1 (stereo not given in full) | -0.26 | -0.0475 | -0.312 | 0.165 | 0.177 | 0.253 | 1.94 | -0.192 | 0.216 | -1.26 (inactive)
